From PubChem BioAssay
Values without a mark were called inactive. Some of the results follow. Activity calls are given as the source filed them. Cut-off read from the data, not from the text of the source, unless noted: active = inhibition above about 28%; inactive = the rest.

Key:
[1] = biological target: Galanin receptor type 2 (Homo sapiens) (UniProt O43603); assay: blockers of human galanin receptor 2 – cell-based, confirmation (AID 866; in the data active = inhibition above about 27%;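 note: cells stimulated with galanin at about its EC80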); conditions: GALR2-expressing cells, antagonist mode, at 4 µM, active compounds read high
[2] = nonspecific BLA reporter inhibition – CHO NFAT-bla cells, FRET readout, counter-screen for GALR2 antagonist project, confirmation (AID 867;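 active = inhibition above the mean inhibition across tested compounds plus 3 SD, cut at about 27% in these data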;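 note: 0% = 500 nM thapsigargin stimulated wells and 100% = unstimulated BSA only wells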); conditions: beta-lactamase FRET, thapsigargin-stimulated, at 4.2 µM, active compounds read high
[3] = biological target: Nuclear receptor coactivator 3 (Homo sapiens) (UniProt Q9Y6Q9); assay: NCOA3 GAL4-fusion reporter inhibition – cell-based, luminescence, quadruplicate, confirmation (AID 588792;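 active = mean inhibition over 43.08%, the solvent-only control mean plus 3 SD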;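 note: 0% = DMSO treated cells and 100% = gossypol at 36 µM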); conditions: HEK293 GAL4-SRC3 luciferase reporter, at 3.6 µM, active compounds read high
Nuclear receptor coactivator 3 (Homo sapiens), sequence (Q9Y6Q9 whole entry, looked up, the tested form may be a part): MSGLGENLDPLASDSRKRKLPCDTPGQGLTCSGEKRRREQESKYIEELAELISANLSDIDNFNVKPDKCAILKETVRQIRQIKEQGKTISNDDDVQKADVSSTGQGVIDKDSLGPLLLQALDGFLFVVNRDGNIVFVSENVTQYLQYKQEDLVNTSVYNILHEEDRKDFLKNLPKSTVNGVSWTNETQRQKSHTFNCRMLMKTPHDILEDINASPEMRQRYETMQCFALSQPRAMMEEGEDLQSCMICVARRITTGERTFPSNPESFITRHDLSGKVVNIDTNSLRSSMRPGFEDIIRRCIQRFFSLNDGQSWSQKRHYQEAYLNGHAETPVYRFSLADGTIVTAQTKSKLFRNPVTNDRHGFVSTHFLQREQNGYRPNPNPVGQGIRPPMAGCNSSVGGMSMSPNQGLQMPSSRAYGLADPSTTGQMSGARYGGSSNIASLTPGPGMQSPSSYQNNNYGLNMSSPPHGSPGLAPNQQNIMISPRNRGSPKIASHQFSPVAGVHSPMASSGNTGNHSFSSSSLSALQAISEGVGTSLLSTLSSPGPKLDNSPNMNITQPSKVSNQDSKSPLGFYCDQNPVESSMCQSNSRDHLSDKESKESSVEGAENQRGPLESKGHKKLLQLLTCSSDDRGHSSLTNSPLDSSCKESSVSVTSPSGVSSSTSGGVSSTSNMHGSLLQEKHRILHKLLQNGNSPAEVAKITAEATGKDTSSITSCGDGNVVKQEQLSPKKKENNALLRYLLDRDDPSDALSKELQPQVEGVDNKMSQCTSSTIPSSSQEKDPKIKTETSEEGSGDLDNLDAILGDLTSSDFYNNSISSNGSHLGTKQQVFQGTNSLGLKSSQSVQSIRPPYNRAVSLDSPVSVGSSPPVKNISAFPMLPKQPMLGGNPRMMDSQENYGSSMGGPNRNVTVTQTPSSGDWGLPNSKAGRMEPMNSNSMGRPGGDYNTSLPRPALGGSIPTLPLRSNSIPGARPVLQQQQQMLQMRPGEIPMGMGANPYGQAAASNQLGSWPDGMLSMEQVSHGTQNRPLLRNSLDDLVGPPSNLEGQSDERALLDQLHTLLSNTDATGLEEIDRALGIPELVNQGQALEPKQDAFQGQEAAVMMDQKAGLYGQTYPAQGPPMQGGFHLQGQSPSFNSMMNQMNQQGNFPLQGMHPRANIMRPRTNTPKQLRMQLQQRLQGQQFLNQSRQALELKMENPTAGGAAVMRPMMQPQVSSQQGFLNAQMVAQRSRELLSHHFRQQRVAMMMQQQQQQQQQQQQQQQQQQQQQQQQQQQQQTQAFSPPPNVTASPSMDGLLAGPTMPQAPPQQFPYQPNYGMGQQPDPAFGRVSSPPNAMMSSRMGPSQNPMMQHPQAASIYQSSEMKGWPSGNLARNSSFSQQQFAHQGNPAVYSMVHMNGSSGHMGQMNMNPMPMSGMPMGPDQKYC

[4] = test system: transactivating tegument protein VP16 (Human herpesvirus 1), Gal4-VP16 luciferase reporter; assay: repression of VP16-driven luciferase reporter – cell-based, luminescence, high throughput, counter-screen for SRC3 inhibitor project (AID 588794; in the data active = inhibition above about 30%); conditions: mammalian cells, at 3.6 µM, active compounds read high
[5] = biological target: Nuclear receptor coactivator 1 (Homo sapiens) (UniProt Q15788); assay: NCOA1 GAL4-fusion reporter inhibition – cell-based, luminescence, quadruplicate, confirmation (AID 588820;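 active = mean inhibition above 46.68%, the untreated control wells mean plus 3 SD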;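 note: 0% = DMSO wells and 100% = gossypol 36 µM treated wells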); conditions: HEK293 GAL4-SRC1 luciferase reporter, at 3.6 µM, active compounds read high
Nuclear receptor coactivator 1 (Homo sapiens), sequence (Q15788 whole entry, looked up, the tested form may be a part): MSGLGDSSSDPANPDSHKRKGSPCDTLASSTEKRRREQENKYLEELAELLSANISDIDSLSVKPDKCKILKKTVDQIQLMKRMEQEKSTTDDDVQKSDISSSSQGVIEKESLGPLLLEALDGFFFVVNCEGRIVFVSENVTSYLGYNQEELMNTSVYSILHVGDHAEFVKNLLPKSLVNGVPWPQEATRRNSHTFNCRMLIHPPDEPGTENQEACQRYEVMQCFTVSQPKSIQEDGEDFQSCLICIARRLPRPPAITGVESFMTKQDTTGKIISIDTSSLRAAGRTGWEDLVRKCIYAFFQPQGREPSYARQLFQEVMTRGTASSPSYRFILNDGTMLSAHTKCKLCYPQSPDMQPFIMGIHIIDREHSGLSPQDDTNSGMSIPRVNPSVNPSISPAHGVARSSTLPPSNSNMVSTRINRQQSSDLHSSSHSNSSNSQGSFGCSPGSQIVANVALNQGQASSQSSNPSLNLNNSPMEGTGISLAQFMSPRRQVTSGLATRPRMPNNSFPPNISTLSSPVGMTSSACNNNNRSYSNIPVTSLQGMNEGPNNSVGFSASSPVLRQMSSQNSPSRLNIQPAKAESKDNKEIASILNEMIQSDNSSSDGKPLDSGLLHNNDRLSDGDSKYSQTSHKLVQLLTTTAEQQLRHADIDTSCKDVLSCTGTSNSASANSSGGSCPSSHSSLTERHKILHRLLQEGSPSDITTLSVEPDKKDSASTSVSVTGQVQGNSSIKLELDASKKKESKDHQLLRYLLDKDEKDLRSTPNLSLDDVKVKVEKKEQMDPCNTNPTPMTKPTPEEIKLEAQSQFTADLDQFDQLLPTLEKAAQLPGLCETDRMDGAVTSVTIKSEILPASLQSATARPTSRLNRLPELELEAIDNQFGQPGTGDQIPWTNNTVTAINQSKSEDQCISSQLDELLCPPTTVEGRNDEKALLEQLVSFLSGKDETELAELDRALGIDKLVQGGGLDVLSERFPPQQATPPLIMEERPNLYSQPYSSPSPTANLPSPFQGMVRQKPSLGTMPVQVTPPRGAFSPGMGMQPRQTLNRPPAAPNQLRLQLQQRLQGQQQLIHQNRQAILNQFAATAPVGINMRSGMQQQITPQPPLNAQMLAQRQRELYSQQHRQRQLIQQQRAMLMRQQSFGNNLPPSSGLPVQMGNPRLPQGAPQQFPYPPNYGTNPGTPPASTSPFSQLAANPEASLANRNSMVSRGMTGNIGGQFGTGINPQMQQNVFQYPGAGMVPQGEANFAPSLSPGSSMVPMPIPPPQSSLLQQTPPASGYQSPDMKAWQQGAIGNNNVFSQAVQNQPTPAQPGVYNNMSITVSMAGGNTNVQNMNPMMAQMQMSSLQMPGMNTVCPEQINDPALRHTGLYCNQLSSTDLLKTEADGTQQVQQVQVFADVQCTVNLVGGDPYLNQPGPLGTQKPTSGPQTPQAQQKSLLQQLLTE

[6] = repression of VP16-driven luciferase reporter – cell-based, luminescence, high throughput, counter-screen for SRC1 inhibitor project (AID 588824; in the data active = inhibition above about 25%); conditions: cell-based VP16 transactivation luciferase luminescence; at 3.6 µM; active compounds read high
[7] = biological target: Receptor-interacting serine/threonine-protein kinase 2 (Homo sapiens) (UniProt O43353); assay: inhibitors of RIPK2 association with NOD2 – fluorescence, CHO cells, BLA complementation, triplicate, confirmation (AID 624370;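 active = mean inhibition across replicates above a set limit taken from the earlier primary screen, cut at about 21% in these data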;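 note: 0% = DMSO-only wells and the high end = clavulanate BLA-blocked wells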); conditions: CCF4 FRET, at 4.98 µM, active compounds read high
Receptor-interacting serine/threonine-protein kinase 2 (Homo sapiens), sequence (O43353 whole entry, looked up): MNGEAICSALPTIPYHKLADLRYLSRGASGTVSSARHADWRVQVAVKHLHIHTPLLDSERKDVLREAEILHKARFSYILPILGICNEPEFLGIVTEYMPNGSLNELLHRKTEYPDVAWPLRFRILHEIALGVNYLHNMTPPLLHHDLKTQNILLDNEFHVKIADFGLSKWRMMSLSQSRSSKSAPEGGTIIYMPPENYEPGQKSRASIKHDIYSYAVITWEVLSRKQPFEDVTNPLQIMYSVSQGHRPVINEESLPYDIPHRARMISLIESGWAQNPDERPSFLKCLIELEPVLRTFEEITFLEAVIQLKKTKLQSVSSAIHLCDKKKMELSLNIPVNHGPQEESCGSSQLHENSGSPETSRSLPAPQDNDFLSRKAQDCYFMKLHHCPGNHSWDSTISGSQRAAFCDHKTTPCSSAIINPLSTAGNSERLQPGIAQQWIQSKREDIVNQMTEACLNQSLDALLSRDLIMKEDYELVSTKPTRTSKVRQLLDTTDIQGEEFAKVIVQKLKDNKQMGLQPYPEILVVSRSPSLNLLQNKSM

[8] = BLA reporter readout interference – cell-based, CHO-K1 CMV-bla, CCF4 FRET, fluorescence, artefact control for NOD2-RIPK2 interaction inhibitor project, confirmation (AID 624371;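 active = mean inhibition above the low-control mean inhibition plus three low-control SD, cut at about 11% in these data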;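 note: 0% = DMSO only wells and 100% = clavulanate high control wells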); conditions: CCF4 FRET ratio, counterscreen, at 4.98 µM, active compounds read high
[9] = biological target: Photoreceptor-specific nuclear receptor (Homo sapiens) (UniProt Q9Y5X4); assay: retest of NR2E3-NCOR disrupting agonists – cell-based, luminescence, CHO-S two-hybrid, confirmation (AID 624378;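 active = average inhibition above a cutoff equal to the mean inhibition of all tested compounds plus one SD, cut at about 70% in these data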;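 note: 0% = DMSO in NR2E3 cells and 100% = DMSO in cells lacking NR2E3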); conditions: CHO-S mammalian two-hybrid NR2E3-NCOR, luciferase luminescence; at 3.98 µM; active compounds read high
Photoreceptor-specific nuclear receptor (Homo sapiens), sequence (Q9Y5X4 whole entry, looked up, the tested form may be a part): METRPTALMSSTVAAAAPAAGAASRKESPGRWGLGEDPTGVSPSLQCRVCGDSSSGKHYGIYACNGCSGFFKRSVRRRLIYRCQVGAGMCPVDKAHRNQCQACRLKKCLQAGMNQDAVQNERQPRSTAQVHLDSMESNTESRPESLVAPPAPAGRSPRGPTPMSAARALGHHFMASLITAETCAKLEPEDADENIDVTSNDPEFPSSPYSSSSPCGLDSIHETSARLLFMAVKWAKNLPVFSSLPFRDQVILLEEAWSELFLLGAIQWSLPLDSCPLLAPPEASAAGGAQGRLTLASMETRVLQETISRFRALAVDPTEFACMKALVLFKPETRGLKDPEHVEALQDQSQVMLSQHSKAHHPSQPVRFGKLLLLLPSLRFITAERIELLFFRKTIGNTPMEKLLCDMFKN

[10] = nonselective effects on VP16 transactivation – cell-based, luminescence, CHO-S, high throughput, counter-screen for NR2E3 agonist project, confirmation (AID 624379;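 active = mean inhibition above a cutoff equal to the average over all tested compounds plus one standard deviation, cut at about 70% in these data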;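 note: luciferase from a UAS reporter driven by GAL4-VP16 transactivation; 0% = DMSO with VP16-transfected cells and 100% = DMSO with cells lacking VP16; higher means less reporter light so more repression of VP16 activity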); conditions: CHO-S GAL4-VP16 luciferase reporter, at 3.98 µM, active compounds read high
[11] = StAR promoter reporter inhibitors, counter-screen for LRH-1 inverse agonist project, cell-based, luminescence, high throughput (AID 651611); conditions: StAR promoter luciferase reporter counterscreen, at 3.6 µM, active compounds read high
[12] = biological target: Nuclear receptor subfamily 5 group A member 2 (Homo sapiens) (UniProt O00482); assay: NR5A2 activity suppression in reporter cells – cell-based, luminescence, confirmation (AID 651613; in the data active = inhibition above about 42%;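 note: HEK293T cells co-transfected with LRH-1 and StAR promoter luciferase reporter; 0% = vehicle wells and 100% = parental cells lacking receptor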); conditions: cell-based LRH-1 luciferase reporter, inverse agonism; at 3.6 µM; active compounds read high
Nuclear receptor subfamily 5 group A member 2 (Homo sapiens), sequence (O00482 whole entry, looked up): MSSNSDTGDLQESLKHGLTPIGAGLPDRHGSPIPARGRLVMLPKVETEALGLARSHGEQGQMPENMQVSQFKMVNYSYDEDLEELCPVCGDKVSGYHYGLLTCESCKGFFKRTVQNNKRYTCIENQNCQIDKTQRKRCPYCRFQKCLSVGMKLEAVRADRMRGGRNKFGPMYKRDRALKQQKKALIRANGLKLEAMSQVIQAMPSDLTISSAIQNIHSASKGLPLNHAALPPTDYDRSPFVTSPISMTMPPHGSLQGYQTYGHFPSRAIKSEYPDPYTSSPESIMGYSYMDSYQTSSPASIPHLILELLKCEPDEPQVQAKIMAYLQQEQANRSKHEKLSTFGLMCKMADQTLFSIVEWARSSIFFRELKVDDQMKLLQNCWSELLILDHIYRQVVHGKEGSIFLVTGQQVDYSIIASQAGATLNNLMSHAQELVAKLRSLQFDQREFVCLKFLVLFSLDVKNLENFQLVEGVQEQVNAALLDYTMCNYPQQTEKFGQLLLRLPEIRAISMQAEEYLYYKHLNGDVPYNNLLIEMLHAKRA

[13] = biological target: Steroidogenic factor 1 (Homo sapiens) (UniProt Q13285); assay: inverse agonism at SF1 nuclear receptor – cell-based, luminescence, high throughput, counter-screen for LRH-1 inverse agonist project (AID 651614; in the data active = inhibition above about 44%;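 note: cells cotransfected with StAR promoter reporter and SF1 expression vector; 0% = vehicle on cells with receptor and 100% = vehicle on cells lacking receptor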); conditions: cell-based SF1 luciferase reporter, at 3.6 µM, active compounds read high
Steroidogenic factor 1 (Homo sapiens), sequence (Q13285 whole entry, looked up, the tested form may be a part): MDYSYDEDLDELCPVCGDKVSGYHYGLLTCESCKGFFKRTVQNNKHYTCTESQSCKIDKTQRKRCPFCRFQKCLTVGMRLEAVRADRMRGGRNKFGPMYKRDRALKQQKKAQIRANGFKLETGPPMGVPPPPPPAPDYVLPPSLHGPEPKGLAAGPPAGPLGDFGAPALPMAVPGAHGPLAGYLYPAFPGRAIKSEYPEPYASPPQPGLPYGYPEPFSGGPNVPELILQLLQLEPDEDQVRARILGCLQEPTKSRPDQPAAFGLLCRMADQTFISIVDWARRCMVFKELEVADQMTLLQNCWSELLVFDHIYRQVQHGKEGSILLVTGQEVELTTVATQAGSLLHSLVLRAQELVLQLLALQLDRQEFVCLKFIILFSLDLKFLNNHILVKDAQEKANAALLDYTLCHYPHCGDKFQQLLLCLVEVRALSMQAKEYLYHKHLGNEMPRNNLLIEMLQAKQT

[14] = compounds suppressing VP16-driven luciferase signal – cell-based, luminescence, high throughput, counter-screen for LRH-1 inverse agonist project (AID 651615; in the data active = inhibition above about 33%); conditions: Gal4-VP16 luciferase reporter cells, at 3.6 µM, active compounds read high
[15] = test system: transactivating tegument protein VP16 (Human herpesvirus 1); assay: compounds suppressing VP16-driven luciferase signal – cell-based, luminescence, single concentration, counter-screen for SRC2 inhibitor project (AID 652007; in the data active = inhibition above about 36%); conditions: cell-based VP16 transactivation luciferase reporter, at 8.9 µM, active compounds read high
[16] = biological target: Nuclear receptor coactivator 2 (Homo sapiens) (UniProt Q15596); assay: inhibition of GAL4-SRC2 driven luciferase expression – cell-based, luminescence, HEK293, triplicate, confirmation (AID 652008;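 active = mean inhibition above 46.5%, the solvent-only control mean plus 3 SD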;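 note: 0% = DMSO-treated cells and 100% = Gossypol at 36 µM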); conditions: HEK293 GAL4-SRC2 luciferase reporter, at 8.9 µM, active compounds read high

Compound	inhibition [1]	inhibition [2]	inhibition [3]	inhibition [4]	inhibition [5]	inhibition [6]	inhibition [7]	inhibition [8]	inhibition [9]	inhibition [10]	inhibition [11]	inhibition [12]	inhibition [13]	inhibition [14]	inhibition [15]	inhibition [16]
CC[C@H]1CN2CCc3cc(OC)c(OC)cc3[C@@H]2C[C@@H]1C[C@H]1NCCc2cc(OC)c(OC)cc21	102% (active)	92.8% (active)	98.3% (active)	97.2% (active)	92.6% (active)	96.4% (active)	30.7% (active)	-0.09%	97.8% (active)	99.2% (active)	94.6% (active)	109% (active)	97.7% (active)	96.4% (active)		
Cc1[nH]c(=O)c(C(=O)/C=C/c2ccccc2)c2c1CCCC2			66.8% (active)	56.1% (active)	70.5% (active)	57.9% (active)			24.6%	48%	54.4% (active)	71.7% (active)	68.2% (active)	74.8% (active)	50.1% (active)	63.9% (active)
c1cc(CNc2ccc3c(c2)OCCO3)ccn1			-1.65%	-11.2%	-6.52%	-0.58%					10%	2.45%	14.8%	-8.35%		
NCCCNc1nc(N)c([N+](=O)[O-])c(NC2CCCCC2)n1			62.2% (active)	42.4% (active)	7.71%	27.1% (active)					84.7% (active)	98.5% (active)	82.5% (active)	88.1% (active)		
Cc1ccc(NCCN(C)C)c2c(=O)c3cc(O)ccc3sc12			40.4%	41.6% (active)	46.6%	29.6% (active)					41.3% (active)	67.3% (active)	54.6% (active)	55.7% (active)		
